PubChem BioAssay
The source made the active and inactive calls.

What was measured:
[1] = system: PRMT1 (protein arginine N-methyltransferase 1); experiment: PRMT1 binders on small-molecule microarrays, primary screen, biochemical, small-molecule microarray, 635 nm fluorescence (AID 1088); details: small-molecule microarray binding, higher = more signal;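 further: binding of Prmt1 protein to compounds spotted on small-molecule microarray slides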
[2] = yeast growth modulation, basal conditions, primary screen, YJM789 clinical isolate, OD600, 24 h (AID 1089);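 further: growth of clinical yeast isolate S. cerevisiae YJM 789 seeded 1000 cells per well; test concentration not given here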; details: S. cerevisiae YJM789 growth, higher = more signal, called active from +8 up or from −8 down
[3] = fission yeast growth modulation, primary screen, strain 972, OD600, 24 h, no modulator (AID 1090);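 further: basal condition with compound alone and no growth modifier present; test concentration not given here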; details: S. pombe 972 growth, higher = more signal, called active from +8 up or from −8 down
[4] = S. cerevisiae growth modulation with rapamycin, primary screen, strain BY4716, OD600, 96 h (AID 1091); details: higher = more signal, called active from +8 up or from −8 down; further: test concentration not given here
[5] = target: Torsin-1A-interacting protein 2 (Homo sapiens) (UniProt Q8NFQ8); experiment: LULL1 binders on small-molecule microarray, primary screen, cell lysate, human LULL1 lysate, 635/667 nm fluorescence (AID 1092); details: hLULL1 lysate binding, 635 nm fluorescence, higher = more signal;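 further: probe is lysate of COS7 cells overexpressing human LULL1; score merges per-feature 667 nm fluorescence with signal-to-noise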
[6] = E. coli growth modulation, two-sided OD650, primary screen, E. coli filamentation project, strain DRC41, 24 h (AID 1093); details: OD650, 24 h, higher = more signal, called active from +8 up or from −8 down;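 further: MC1000 strain lacking acrAB efflux and sulA so SOS filamentation is blocked; test concentration not given here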
[7] = small-molecule microarray binders of probe aLefty2, primary screen, biochemical, biotinylated probe, 635/667 nm fluorescence (AID 1094); details: higher = more signal;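 further: score merges spot fluorescence near 667 nm with spot signal-to-noise ratio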
[8] = system: Noggin (protein binding on small-molecule microarray); experiment: Noggin binders on small-molecule microarray, primary screen, biochemical, 635/667 nm fluorescence (AID 1095); details: 635 nm fluorescence, higher = more signal;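 further: score merges 667 nm feature fluorescence with signal to noise over triplicate slides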
[9] = target: Neurogenic locus notch homolog protein 3 (Homo sapiens) (UniProt Q9UM47); experiment: NOTCH3 binders on small-molecule microarray, primary screen, biochemical, 635/667 nm fluorescence (AID 1096); details: NOTCH3 binding, 635 nm fluorescence, higher = more signal
[10] = small-molecule microarray binders of probe aEGFR, primary screen, biochemical, biotinylated probe, 635/667 nm fluorescence (AID 1097); details: higher = more signal;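 further: probe is a biotinylated anti-EGFR antibody binding compounds printed on slides; score combines fluorescence near 667 nm and signal to noise of each spot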
[11] = system: Plasmodium falciparum Sir2 (PF13_0152, Sir2A); experiment: pfSir2 binders on small-molecule microarrays, primary screen, biochemical, small-molecule microarray, 635 nm fluorescence (AID 1098); details: small-molecule microarray binding, fluorescence 635 nm; higher = more signal;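 further: score merges spot fluorescence intensity with its signal-to-noise ratio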
[12] = small-molecule microarray binders of probe aDKK1, primary screen, biochemical, biotinylated probe, 635/667 nm fluorescence (AID 1099); details: higher = more signal;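 further: score merges 667nm spot fluorescence with signal to noise across triplicate slides; reference of the scale not given here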
[13] = small-molecule microarray binders of probe aCHRDL2, primary screen, biochemical, biotinylated probe, 635/667 nm fluorescence (AID 1100); details: higher = more signal
[14] = splicing luciferase reporter signal modulators, primary screen, spliceosome inhibition project, cell-based, HEK293, splice +/- reporter (AID 1101); details: luminescence, 24 h, higher = more signal, called active from +8 up or from −8 down;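 further: HEK293 cells carrying a splicing-competent luciferase reporter gene; test concentration not given here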
[15] = target: Fibroblast growth factor 10 (Homo sapiens) (UniProt O15520); experiment: FGF10 binders on small-molecule microarrays, primary screen, biochemical, small-molecule microarray, 635 nm fluorescence (AID 1102); details: FGF10 binding, fluorescence 635 nm, higher = more signal
[16] = system: glycogen synthase kinase-3 (GSK3A per assay name; protocol says GSK3B); experiment: GSK3 binders on small-molecule microarrays, primary screen, biochemical, small-molecule microarray, 635 nm fluorescence, GSK3A (AID 1103); details: small-molecule microarray binding, fluorescence 635 nm; higher = more signal; further: the record names both GSK3A and GSK3B
[17] = target: Epidermal growth factor receptor (Homo sapiens) (UniProt P00533); experiment: EGFR binders on small-molecule microarrays, primary screen, biochemical, small-molecule microarray, 635 nm fluorescence (AID 1104); details: EGFR binding, higher = more signal;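 further: score merges 667 nm emission intensity with spot signal to noise over triplicate slides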
[18] = target: Follistatin-related protein 3 (Homo sapiens) (UniProt O95633); experiment: FSTL3 binders on small-molecule microarrays, primary screen, biochemical, small-molecule microarray, 635 nm fluorescence (AID 1105); details: FSTL3 binding, higher = more signal;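 further: score merges emission near 667 nm and signal to noise per printed spot across three slides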
[19] = target: Dickkopf-related protein 1 (Homo sapiens) (UniProt O94907); experiment: DKK1 binders on small-molecule microarrays, primary screen, biochemical, small-molecule microarray, 635 nm fluorescence scan (AID 1106); details: DKK1 binding, higher = more signal;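 further: score merges emission near 667 nm with signal to noise over three replicate slides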
[20] = system: Inhibin beta A chain (activin A); experiment: INHBA (activin A) binders on microarrays, primary screen, biochemical, small-molecule microarray, 635 nm fluorescence scan (AID 1107); details: small-molecule microarray binding, higher = more signal;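 further: mouse activin A protein probed at 4.33 µg/mL on printed slides; score merges bound-protein fluorescence near 667 nm with spot signal-to-noise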

Follistatin-related protein 3 (Homo sapiens), sequence (O95633 whole entry, looked up): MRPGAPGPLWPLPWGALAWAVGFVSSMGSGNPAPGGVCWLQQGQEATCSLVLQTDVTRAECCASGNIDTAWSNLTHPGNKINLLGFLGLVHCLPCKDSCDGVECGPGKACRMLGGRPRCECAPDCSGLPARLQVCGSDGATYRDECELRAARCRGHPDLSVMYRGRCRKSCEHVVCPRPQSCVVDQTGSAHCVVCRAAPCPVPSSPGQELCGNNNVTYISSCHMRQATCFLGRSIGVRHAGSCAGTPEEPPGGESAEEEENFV
Dickkopf-related protein 1 (Homo sapiens), sequence (O94907 whole entry, looked up): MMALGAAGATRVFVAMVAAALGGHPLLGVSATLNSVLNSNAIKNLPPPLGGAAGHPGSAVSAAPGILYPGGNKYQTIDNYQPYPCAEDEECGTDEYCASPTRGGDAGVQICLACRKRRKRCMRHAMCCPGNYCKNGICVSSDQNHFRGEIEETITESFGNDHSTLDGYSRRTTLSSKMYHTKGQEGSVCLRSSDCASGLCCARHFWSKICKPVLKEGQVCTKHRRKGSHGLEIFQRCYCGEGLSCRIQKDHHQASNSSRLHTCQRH
Torsin-1A-interacting protein 2 (Homo sapiens), sequence (Q8NFQ8 whole entry, looked up): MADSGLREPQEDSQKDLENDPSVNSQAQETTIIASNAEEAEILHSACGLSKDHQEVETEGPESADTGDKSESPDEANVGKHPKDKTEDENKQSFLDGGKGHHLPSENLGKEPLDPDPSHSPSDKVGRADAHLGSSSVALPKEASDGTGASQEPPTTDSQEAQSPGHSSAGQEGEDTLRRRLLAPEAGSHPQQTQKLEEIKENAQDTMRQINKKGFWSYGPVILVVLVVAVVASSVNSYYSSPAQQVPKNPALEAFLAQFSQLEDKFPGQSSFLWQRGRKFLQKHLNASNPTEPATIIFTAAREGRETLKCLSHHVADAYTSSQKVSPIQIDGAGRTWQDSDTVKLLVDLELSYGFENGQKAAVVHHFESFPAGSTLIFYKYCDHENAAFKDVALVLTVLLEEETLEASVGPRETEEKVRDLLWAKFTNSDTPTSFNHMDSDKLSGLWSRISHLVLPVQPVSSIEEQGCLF
Neurogenic locus notch homolog protein 3 (Homo sapiens), sequence (Q9UM47 whole entry, looked up): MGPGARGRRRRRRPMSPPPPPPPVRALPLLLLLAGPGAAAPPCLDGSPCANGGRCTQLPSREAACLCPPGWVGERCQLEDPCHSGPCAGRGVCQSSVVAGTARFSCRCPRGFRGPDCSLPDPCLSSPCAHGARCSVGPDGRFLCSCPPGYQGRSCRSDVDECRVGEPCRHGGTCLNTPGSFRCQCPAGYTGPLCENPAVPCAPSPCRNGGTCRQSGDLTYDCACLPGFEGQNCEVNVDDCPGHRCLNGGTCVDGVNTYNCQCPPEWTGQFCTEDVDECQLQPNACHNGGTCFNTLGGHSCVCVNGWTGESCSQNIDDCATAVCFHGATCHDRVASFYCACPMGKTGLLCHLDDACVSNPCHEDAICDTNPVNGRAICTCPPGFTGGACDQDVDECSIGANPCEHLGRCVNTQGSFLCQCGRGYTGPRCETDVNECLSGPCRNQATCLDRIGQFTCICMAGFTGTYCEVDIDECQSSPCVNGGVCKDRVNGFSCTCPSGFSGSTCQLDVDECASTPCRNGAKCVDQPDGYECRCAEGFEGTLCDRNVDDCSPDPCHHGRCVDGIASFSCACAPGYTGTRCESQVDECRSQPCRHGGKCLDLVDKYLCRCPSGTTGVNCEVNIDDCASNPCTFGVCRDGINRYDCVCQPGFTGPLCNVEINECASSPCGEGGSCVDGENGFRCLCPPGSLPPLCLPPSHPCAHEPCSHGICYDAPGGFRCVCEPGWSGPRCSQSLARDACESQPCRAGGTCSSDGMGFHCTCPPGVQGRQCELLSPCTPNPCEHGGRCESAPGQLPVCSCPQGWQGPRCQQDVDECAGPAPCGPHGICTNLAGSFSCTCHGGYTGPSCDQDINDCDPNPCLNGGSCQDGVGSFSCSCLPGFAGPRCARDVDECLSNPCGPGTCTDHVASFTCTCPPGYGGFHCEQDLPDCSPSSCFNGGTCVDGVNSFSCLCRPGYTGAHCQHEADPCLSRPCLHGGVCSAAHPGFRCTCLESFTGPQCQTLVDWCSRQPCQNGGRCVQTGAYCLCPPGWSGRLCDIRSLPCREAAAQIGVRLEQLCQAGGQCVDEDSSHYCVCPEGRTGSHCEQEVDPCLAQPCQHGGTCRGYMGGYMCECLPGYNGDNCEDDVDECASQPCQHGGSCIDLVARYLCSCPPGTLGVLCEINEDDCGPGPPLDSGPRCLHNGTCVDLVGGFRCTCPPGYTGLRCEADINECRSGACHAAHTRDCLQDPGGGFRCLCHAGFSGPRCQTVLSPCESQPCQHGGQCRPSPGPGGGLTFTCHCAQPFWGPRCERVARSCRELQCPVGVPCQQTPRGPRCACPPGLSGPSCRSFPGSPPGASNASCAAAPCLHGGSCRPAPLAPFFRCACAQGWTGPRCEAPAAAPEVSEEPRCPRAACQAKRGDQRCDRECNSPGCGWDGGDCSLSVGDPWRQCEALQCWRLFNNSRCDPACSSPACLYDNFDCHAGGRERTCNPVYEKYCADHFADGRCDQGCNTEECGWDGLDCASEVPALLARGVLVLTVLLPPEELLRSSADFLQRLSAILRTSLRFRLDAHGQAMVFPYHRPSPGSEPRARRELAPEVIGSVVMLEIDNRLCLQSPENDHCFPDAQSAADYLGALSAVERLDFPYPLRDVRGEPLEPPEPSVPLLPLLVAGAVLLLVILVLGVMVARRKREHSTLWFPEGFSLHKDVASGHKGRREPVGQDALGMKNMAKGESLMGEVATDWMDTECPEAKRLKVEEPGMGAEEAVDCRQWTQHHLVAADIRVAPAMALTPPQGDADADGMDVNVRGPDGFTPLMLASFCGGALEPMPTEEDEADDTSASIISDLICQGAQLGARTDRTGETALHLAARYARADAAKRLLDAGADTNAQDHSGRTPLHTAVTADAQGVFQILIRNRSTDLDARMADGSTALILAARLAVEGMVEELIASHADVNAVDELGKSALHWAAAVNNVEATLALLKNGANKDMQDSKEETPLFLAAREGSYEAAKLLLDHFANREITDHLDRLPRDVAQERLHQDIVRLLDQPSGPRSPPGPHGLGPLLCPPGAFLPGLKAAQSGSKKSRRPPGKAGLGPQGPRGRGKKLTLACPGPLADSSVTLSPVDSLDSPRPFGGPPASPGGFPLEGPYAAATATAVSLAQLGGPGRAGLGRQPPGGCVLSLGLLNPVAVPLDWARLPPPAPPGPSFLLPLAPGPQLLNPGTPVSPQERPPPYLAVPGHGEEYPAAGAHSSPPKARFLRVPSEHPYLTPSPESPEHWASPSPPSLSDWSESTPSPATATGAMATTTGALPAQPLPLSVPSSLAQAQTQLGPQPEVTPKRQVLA
Epidermal growth factor receptor (Homo sapiens), sequence (P00533 whole entry, looked up): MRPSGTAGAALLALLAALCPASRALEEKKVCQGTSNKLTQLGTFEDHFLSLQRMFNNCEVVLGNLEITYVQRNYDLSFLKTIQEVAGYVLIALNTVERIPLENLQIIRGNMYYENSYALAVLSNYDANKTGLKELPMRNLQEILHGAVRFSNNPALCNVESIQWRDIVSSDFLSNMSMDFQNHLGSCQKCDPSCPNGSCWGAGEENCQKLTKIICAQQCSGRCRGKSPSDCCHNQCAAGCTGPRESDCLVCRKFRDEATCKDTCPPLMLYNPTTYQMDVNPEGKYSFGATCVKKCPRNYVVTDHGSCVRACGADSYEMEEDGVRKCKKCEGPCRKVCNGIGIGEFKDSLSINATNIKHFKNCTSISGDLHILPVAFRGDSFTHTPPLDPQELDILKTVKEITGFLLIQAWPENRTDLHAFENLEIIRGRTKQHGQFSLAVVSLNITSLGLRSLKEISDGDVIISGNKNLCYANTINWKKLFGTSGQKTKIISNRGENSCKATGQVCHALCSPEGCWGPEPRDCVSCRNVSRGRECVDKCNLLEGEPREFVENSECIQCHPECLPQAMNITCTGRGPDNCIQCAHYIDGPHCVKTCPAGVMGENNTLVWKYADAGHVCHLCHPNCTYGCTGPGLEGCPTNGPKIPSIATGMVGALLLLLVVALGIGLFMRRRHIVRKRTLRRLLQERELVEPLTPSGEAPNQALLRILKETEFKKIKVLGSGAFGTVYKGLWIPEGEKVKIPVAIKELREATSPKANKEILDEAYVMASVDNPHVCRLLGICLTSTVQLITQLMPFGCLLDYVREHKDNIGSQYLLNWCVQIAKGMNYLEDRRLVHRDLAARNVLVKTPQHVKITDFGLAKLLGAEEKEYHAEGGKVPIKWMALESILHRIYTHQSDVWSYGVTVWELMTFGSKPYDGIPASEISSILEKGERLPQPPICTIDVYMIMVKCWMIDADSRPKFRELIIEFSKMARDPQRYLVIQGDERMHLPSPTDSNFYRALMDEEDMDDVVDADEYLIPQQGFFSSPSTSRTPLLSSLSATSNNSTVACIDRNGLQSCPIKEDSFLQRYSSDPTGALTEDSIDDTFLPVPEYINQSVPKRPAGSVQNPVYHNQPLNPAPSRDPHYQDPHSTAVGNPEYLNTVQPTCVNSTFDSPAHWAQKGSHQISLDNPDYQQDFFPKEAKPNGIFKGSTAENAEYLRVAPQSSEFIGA
Fibroblast growth factor 10 (Homo sapiens), sequence (O15520 whole entry, looked up): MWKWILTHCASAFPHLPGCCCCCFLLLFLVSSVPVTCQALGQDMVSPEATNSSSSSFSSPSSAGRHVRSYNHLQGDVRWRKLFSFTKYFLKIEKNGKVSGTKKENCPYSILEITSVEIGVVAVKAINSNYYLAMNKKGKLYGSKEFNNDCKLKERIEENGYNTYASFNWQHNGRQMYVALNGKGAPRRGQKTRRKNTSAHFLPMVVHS

| Compound | composite z-score [1] | z-score [2] | z-score [3] | z-score [4] | composite z-score [5] | z-score [6] | composite z-score [7] | composite z-score [8] | composite z-score [9] | composite z-score [10] | composite z-score [11] | composite z-score [12] | composite z-score [13] | z-score [14] | composite z-score [15] | composite z-score [16] | composite z-score [17] | composite z-score [18] | composite z-score [19] | composite z-score [20] |
| --- | --- | --- | --- | --- | --- | --- | --- | --- | --- | --- | --- | --- | --- | --- | --- | --- | --- | --- | --- | --- |
| COC(=O)CC=C[C@@H](C)[C@@H](C=NO[C@H](C)c1cn([C@@H]2COC[C@H]2O)nn1)NS(=O)(=O)c1ccc(C)cc1 | 0.274 | 0.412 (inactive) | 0.144 (inactive) | -0.173 (inactive) | -0.0305 | 0.554 (inactive) | 0.0428 | 0.492 | 0.223 | 0.0049 | 0.163 | -0.268 | -0.57 | -0.0248 (inactive) | 0.43 | 0.427 | 0.59 | 0.746 | 1.07 | 0.216 |
| CCc1cc2c(nc1CC)CCN(CCC(C)=NOC[C@H]1O[C@H](c3ccccc3)C=C[C@@H]1Oc1ccc(OC)cc1)C2 | 0.841 | -0.837 (inactive) | -5.85 (inactive) | -0.473 (inactive) | 0.825 | -0.782 (inactive) | -0.164 | 0.0346 | 0.215 | -0.0549 | 0.507 | 0.46 | 0.0691 | -1.47 (inactive) | -0.344 | -0.26 | -0.0924 | -0.0668 | -0.159 | 0.813 |
| O=C1CCCC(C2=CCCCC2=O)C1 (stereo not given) | 0.0732 | 0.222 (inactive) | 0.65 (inactive) | 0.6 (inactive) | -0.168 | 0.455 (inactive) | 0.02 | 0.546 | 0.0934 | -0.029 | -0.153 | -0.356 | -0.766 | 0.378 (inactive) | 0.466 | 0.555 | 0.612 | 0.668 | 0.923 | 1.5 |
| COC(=O)[C@@H]1CC[C@H](C)[C@@H](c2ccc(C)cc2)N1C(=O)c1ccc(C=NOCC[C@@H]2C=C[C@H](OC(C)=O)[C@@H](COC(C)=O)O2)cc1 | 0.903 | 1.09 (inactive) | 1.58 (inactive) | 1.81 (inactive) | 0.105 | 0.411 (inactive) | -0.0736 | 0.647 | 0.792 | -0.0397 | 0.35 | -0.33 | -0.684 | 0.566 (inactive) | 0.402 | 0.637 | 0.49 | 0.644 | 0.948 | 0.323 |
| CON=Cc1ccc(C(=O)N2[C@H](c3ccc(C)cc3)[C@@H](C)CC[C@H]2C(=O)OC)cc1 | 1.17 | -0.0099 (inactive) | -2 (inactive) | -0.637 (inactive) | 1.23 | 0.823 (inactive) | -0.293 | 0.292 | 0.772 | -0.262 | 0.365 | -0.254 | -0.541 | 0.224 (inactive) | 0.52 | 0.873 | 0.594 | 0.512 | 0.573 | 0.339 |
| CCOC(=O)[C@H](CC(C)C)NC(=O)CCC1CC(OC(=O)NCc2ccc3c(c2)OCO3)CC2(CCCC(COC(=O)NCCCN3CCCC3=O)O2)O1 (stereo not given in full) | 1.49 | -0.0618 (inactive) | 0.162 (inactive) | -0.474 (inactive) | 1.94 | 0.485 (inactive) | -0.166 | 1.36 | 1.04 | -0.0271 | 0.929 | -0.0602 | -0.568 | -0.719 (inactive) | 0.783 | 0.805 | 0.414 | 0.734 | 0.509 | -0.0813 |
| C=CC[C@@H]1C=C[C@H](ON=C2[C@H]3CCn4c(=O)n(-c5ccccc5)c(=O)n4[C@H]3[C@H](O)[C@@H]3O[C@H]23)[C@@H](CO)O1 | -0.41 | 0.552 (inactive) | 0.383 (inactive) | 1.04 (inactive) | -0.114 | 0.607 (inactive) | -0.257 | 0.308 | -0.0701 | 0.0434 | 0.482 | -0.378 | -0.548 | 0.492 (inactive) | 0.51 | -0.596 | 0.55 | 0.485 | 0.536 | 0.376 |
| CC(C)CON=C1C[C@@H](O)[C@@H](O)[C@@H]2[C@@H]3C(=O)N(C4CCCCC4)C(=O)[C@@H]3CC[C@H]12 | 1.42 | 0.0058 (inactive) | 0.303 (inactive) | -0.393 (inactive) | 1.1 | 0.411 (inactive) | -0.0396 | 0.683 | 1.13 | -0.0817 | 0.209 | 0.0948 | -0.106 | 0.00397 (inactive) | 0.74 | 0.842 | 0.362 | 0.611 | 0.544 | -0.312 |
| CCOC(=O)[C@H](CC(C)C)NC(=O)CCC1CC(OC(=O)NCc2cccc3ccccc23)CC2(CCCC(COC(=O)NCC3CCCCC3)O2)O1 (stereo not given in full) | 1.47 | -0.402 (inactive) | -0.947 (inactive) | 0.0127 (inactive) | 1.11 | -0.683 (inactive) | -0.0151 | 0.895 | 0.818 | -0.0828 | 0.442 | -0.11 | -0.369 | -1.42 (inactive) | 0.924 | 0.941 | 0.344 | 0.855 | 0.6 | 0.0385 |
| O=C1[C@H]2[C@H]3[C@H](O)[C@H](O)CC(=NOC[C@@H](O)COCc4ccco4)[C@H]3CC[C@H]2C(=O)N1Cc1ccccc1 | 0.411 | -1.14 (inactive) | -1.05 (inactive) | -1.11 (inactive) | -1.71 | -0.518 (inactive) | -0.148 | 0.594 | -0.309 | -0.0973 | 0.467 | -0.49 | -0.964 | -0.907 (inactive) | 0.378 | 0.0077 | 0.522 | 0.404 | 0.901 | 0.764 |
